Results published in PubChem BioAssay AID1813 (Broad Institute, 2009).
Among all 300,000 compounds or so, about 2,500 (0.83%) were called active. For the sample, actives were picked, then their nearest neighbours and some compounds at random. Values without a mark were called inactive. Rule as the data show it: active = inhibition above about 60%; inconclusive = no clear call, values can overlap the other calls; inactive = below that.

Experiment: 5' untranslated region of α-synuclein, MLPCN primary screen (AID 1813);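 also: H4 neuroglioblastoma cells stably carrying SNCA 5'UTR luciferase fusion; 0% = DMSO wells and 100% = positive control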
Conditions: alpha-synuclein 5'UTR reporter, inhibitor activity; active compounds read high; tested at 7.5 µM

Row | Compound | inhibition
1 | COc1ccc(-n2c(C)nn(CC3CC3)c2=O)cc1 | 5.05%
2 | CNc1ccc(SC#N)cc1 | 1.02%
3 | CCC(=O)Nc1ccc2nc(C)n(Cc3ccccc3Cl)c(=O)c2c1 | 11.1%
4 | O=C(Oc1cccc(N2C(=O)C3C4c5ccccc5C(c5ccccc54)C3C2=O)c1)c1ccco1 (stereo unspecified) | 2.5%
5 | COc1ccc(Nc2ccc([N+](=O)[O-])cn2)cn1 | 8.18%
6 | CCc1ccc(OCC2c3cc(OC)c(OC)cc3CCN2C(C)=O)cc1 (stereo unspecified) | 0.678%
7 | CC12CCC(C(=O)N(NC(=O)c3ccccc3O)C1=O)C2(C)C (stereo unspecified) | 67.6% (active)
8 | CCn1c(-c2cccnc2Cl)nc2cc(C)c(C)cc21 | 24.4%
9 | Brc1ccc(-c2csc(N/N=C/c3ccc4c(c3)OCO4)n2)cc1 | -59.4%
10 | O=C(NCCc1ccccc1)C(=O)NCC1OCCN1S(=O)(=O)c1cccs1 (stereo unspecified) | 2.43%
11 | Cc1c(C(=O)N2CCCc3ccccc32)sc2nc(-c3ccccc3)cn12 | -83.5%
12 | Cc1ccc(C)c(NC(=O)COC(=O)Cn2c(C)csc2=O)c1 | 3.94%
13 | COC(=O)c1sccc1NC(=O)COc1ccc(Cl)cc1 | -35.3%
14 | O=C1C(=O)N(CCCO)C(c2ccccc2)/C1=C(\O)c1ccc(Br)cc1 (stereo unspecified) | 4.06%
15 | Cc1c(Cl)c([N+](=O)[O-])nn1Cc1ccc(C(=O)N/N=C\c2cc(Cl)ccc2O)o1 | 81.2% (active)
16 | CC(=O)Nc1ccc(NC(=O)CCCNC(=O)c2ccc(Cl)cc2)cc1 | 19.3%
17 | CN(C)CCCN(C(=O)c1ccc(S(=O)(=O)N2CCCc3ccccc32)cc1)c1nc2ccc(F)cc2s1 | 74.2% (active)
18 | Cc1oc2nc(SCC(=O)Nc3ccc(S(N)(=O)=O)cc3)nc(NC(=O)c3ccccc3)c2c1C | -1.45%
19 | COc1ccccc1C(=O)NNC(=O)CCN1C(=O)/C(=C\c2ccccc2)SC1=S | 8.03%
20 | Cc1onc(-c2ccccc2Cl)c1C(=O)OCC(=O)c1ccccc1 | 12.5%
21 | CCOC(=O)c1c(NC(=O)c2ccc(S(=O)(=O)N(C)CC3CCCO3)cc2)sc2c1CC(C)(C)NC2(C)C (stereo unspecified) | 0.581%
22 | CCOC(=O)CSC1=C(C#N)C(c2ccco2)C(C(=O)OCc2ccccc2)=C(C)N1 (stereo unspecified) | 10.5%
23 | C=CCn1c(CCNC(=O)c2ccccc2F)nnc1SCC(=O)Nc1ccc(OC)cc1 | -21.5%
24 | N#CC(C(=O)c1ccc(S(=O)(=O)N2CCCCCC2)cc1)c1nc2ccccc2[nH]1 (stereo unspecified) | -4.96%

Row | Compound | inhibition
25 | O=C(NN1C(=O)C2C(C1=O)C1C=CC2C12CC2)c1ccccc1Cl (stereo unspecified) | 12.2%
26 | O=C(NCc1ccccc1)c1onc(CSc2nc3ccccc3[nH]2)c1C(=O)NCc1ccccc1 | 21.2%
27 | CCCCn1c(CCCNC(=O)CC)nc2ccccc21 | -5.46%
28 | Cc1ccc(-c2cn3cc([N+](=O)[O-])ccc3n2)cc1 | 22.1%
29 | O=C(C1CCCO1)N1CCC(c2nc3ccccc3[nH]2)CC1 (stereo unspecified) | -15.4%
30 | CCC(=O)NC(Nc1nc2ccc(C)cc2s1)(C(=O)OC)C(F)(F)F (stereo unspecified) | 13%
31 | COC(=O)C1(C)NC(c2ccccc2OC)C2C(=O)N(c3ccccc3)C(=O)C21 (stereo unspecified) | 0.536%
32 | CCCCn1c(=O)c(C(C)=O)c(O)c2ccccc21 | -6.66%
33 | Cc1cc(Oc2ccc(Cl)cc2)nc(SCC(=O)c2ccccc2)n1 | 27.8%
34 | Cc1cccc(N2CCN(S(=O)(=O)c3ccc4[nH]c(=O)c(=O)[nH]c4c3)CC2C)c1 (stereo unspecified) | 3.92%
35 | COc1ccc(S(=O)(=O)N(C)CC(=O)NCCCN2CCOCC2)cc1Cl | 6.18%
36 | COc1ccc(/C=C2\SC(=S)N(CCC(=O)Nc3cccc(C(=O)O)c3)C2=O)cc1OC | 6.81%
37 | CC(CNS(=O)(=O)c1ccc(Br)cc1)CN(C)C (stereo unspecified) | 22%
38 | CCCc1cc(=O)[nH]c(SCC(=O)OCc2ccccc2)n1 | 13.7%
39 | COc1ccc(Nc2cc(C)nc(-n3nc(C)cc3C)n2)cc1 | 92.8% (active)
40 | CC(=O)Cc1nsc(NC(=O)c2ccc(Cl)cc2Cl)n1 | -9.27%
41 | CN1C(=O)[C@H]2[C@@H](C3CC3)N3C(=O)CN(Cc4ccccc4)C(=O)[C@@]3(C)[C@H]2C1=O | -12.7%
42 | Cc1ccc(/C=C2\CCn3c2nc2cc(C(=O)O)ccc2c3=O)c(C)c1 | -20%
43 | Cc1nc2ccccc2nc(=O)c1NNc1ccc([N+](=O)[O-])cc1 | -109%
44 | CSCc1nnc(NC(=O)c2ccc(S(=O)(=O)N3CCCCC3C)cc2)o1 (stereo unspecified) | 14.5%
45 | CCn1nc(C)c(NC(=O)/C=C/c2ccc(OC)c(COc3ccc(Br)cc3)c2)c1C | 61.8% (active)
46 | Nc1nonc1-n1nnc(C(=O)N/N=C/c2cc(Br)ccc2O)c1CSC1=NCCS1 | 94.1% (active)
47 | COc1ccccc1C1C2=C(COC2=O)Nc2cc3c(cc21)OCO3 (stereo unspecified) | 98.1% (active)
48 | CCOC(=O)c1c(C)[nH]c(C)c1S(=O)(=O)N(C)CC(=O)Nc1ccccc1C | 23%

Row | Compound | inhibition
49 | COc1ccc(NC(=O)CN(C)C(=O)Cc2coc3cc(C)c(C)cc23)cc1 | 6.29%
50 | COc1ccc(C(=O)c2c3ccc([N+](=O)[O-])cc3[n+]([O-])n2CCCN)cc1 | 63.1% (active)
51 | CC(C)(C)c1ccc(OC2=CS(=O)(=O)c3ccccc32)cc1 | -110%
52 | COc1ccc(CN2[C@@H](CC(=O)O)c3cc(F)ccc3S2(=O)=O)cc1 | -3.17%
53 | Oc1ccc2ccccc2c1N=Nc1nccs1 | 87.4% (active)
54 | CC1CCCN(S(=O)(=O)c2ccc(C(=O)Nc3nnc(-c4ccncc4)o3)cc2)C1 (stereo unspecified) | -13.6%
55 | CCOc1cc(NC(=O)c2ccccc2C(=O)O)c(OCC)cc1NC(=O)c1ccccc1F | 11.7%
56 | COCCCn1c(SCC(=O)NC2CCCC2)nnc1-c1ccccc1 | 4.11%
57 | Cc1ccsc1C(=O)OCC(=O)c1cc(C)n(CC2CCCO2)c1C (stereo unspecified) | 79.6% (active)
58 | COc1cc(N=Cc2c(O)[nH]c3ccccc23)cc(OC)c1OC | 81% (active)
59 | C=CCOc1ccc(/C=C2\SC(=S)N(CCC(=O)O)C2=O)cc1 | 80% (active)
60 | COC(=O)c1ccc(NS(=O)(=O)c2cc3c4c(c2)C(C)C(=O)N4CCC3)cc1 (stereo unspecified) | 8.87%
61 | O=C(CN1C(=O)C2C3C=CC(C3)C2C1=O)Nc1nc(-c2ccccn2)cs1 (stereo unspecified) | 82.4% (active)
62 | CN(CC(=O)NNC(=O)CNC(=O)c1ccccc1Cl)S(=O)(=O)c1ccc(Cl)cc1 | -12.7%
63 | Brc1ccc2nc(N3CCCC3)sc2c1 | -105%
64 | CCCC[C@@H]1CN=C(N)N1CCc1cccc(F)c1 | -1.65%
65 | O=C1c2ccccc2C(=O)N1Cc1cc(-c2ccccc2Cl)no1 | 15.2%
66 | NC(=O)COC(=O)c1ccc2c(c1)C(=O)N(Cc1ccco1)C2=O | -5.55%
67 | COc1ccc(/C=C2\SC(=S)N(CCC(=O)Nc3ccccn3)C2=O)cc1OC | 28.8%
68 | C=CCOc1ccc(/C=C/C(=O)OCC(=O)NC(C)c2ccc(F)cc2)cc1 (stereo unspecified) | 5.96%
69 | Cc1ccccc1/[N+]([O-])=C/c1ccncc1 | 5.11%
70 | CC(C)CCn1c(=O)c2c(nc3n2CCCN3Cc2ccccc2)n(C)c1=O | 23.1%
71 | CC(C)(C)NC(=O)NC(=O)CN1CCC(Cc2ccccc2)CC1 | 17.3%
72 | CCCCCN(C(=O)NC(=O)Nc1ccccc1C)S(C)(=O)=O | -36.2%

Row | Compound | inhibition
73 | CCOC(=O)c1ccc(NC(=O)c2c(N)n(C)c(=O)[nH]c2=O)cc1 | -15.4%
74 | COc1ccc(-c2cc(=O)oc3cc(OCC(=O)N[C@@H](Cc4c[nH]c5ccccc45)C(=O)O)ccc23)cc1 | 9.25%
75 | COc1cc2c(cc1OC)C(C)N(S(=O)(=O)c1cnc(Cl)c(Cl)c1)CC2 (stereo unspecified) | 36.4%
76 | COc1ccc2c(c1)CCNC2Cc1ccc(OC)c(O)c1 (stereo unspecified) | 11.8%
77 | CN1CCN(C2Cc3ccc(Cl)cc3Sc3ccc(F)cc32)CC1 (stereo unspecified) | 104% (active)
78 | O=C(O)CCn1c(SCc2cc(=O)n3ccccc3n2)nc2ccsc2c1=O | -7.14%
79 | COc1ccc(Cc2nnc(N/N=C/c3ccccc3O)[nH]c2=O)cc1OC | 91.4% (active)
80 | COc1ccc2c3c1O[C@H]1C[C@@H](O)C=C[C@@]31CCN(C)C2 | 62% (active)
81 | Cc1cc(NC(=O)CN2CCCC(C)C2)n(-c2nc3ccccc3s2)n1 (stereo unspecified) | 27.7%
82 | Cc1ccc2nc(-c3ccncc3)cc(C(=O)Nc3ccc4c(c3)OCCO4)c2c1 | 47.2%
83 | CC(=O)Nc1ccc(N2C(=O)C3C4CC(=O)C(c5ccccc54)C3C2=O)cc1 (stereo unspecified) | 17.3%
84 | COc1ccc(S(=O)(=O)Nc2ccc3c(c2)OCO3)cc1Cl | -17.5%
85 | O=C(CN1C(=O)c2ccccc2S1(=O)=O)N1CCc2ccccc21 | 93.5% (active)
86 | Nc1nc(Nc2ccccc2F)nc(NC2CCCCC2)c1[N+](=O)[O-] | 30.2%
87 | CCOc1ccc(S(=O)(=O)N/N=C(\C)c2ccc(Cl)c(Cl)c2Cl)cc1 | 2.56%
88 | Cc1cc(OC(=O)c2ccc(OC(C)C)cc2)c([N+](=O)[O-])c(=O)[nH]1 | -3.29%
89 | COC(=O)c1cc(=O)n(-c2c(Cl)cc(C(F)(F)F)cc2Cl)[nH]1 | 29.3%
90 | CCOC(=O)C(C)Oc1cccc2c(=O)n(CC(=O)NCCc3ccc(OC)c(OC)c3)ccc12 (stereo unspecified) | 12.9%
91 | Cc1nn(C)c(C)c1CN(C(=O)CCc1nnc(Cc2c[nH]c3ccccc23)o1)C(C)C | 13.9%
92 | Cc1ccc(S(=O)(=O)N2CCCCC2)cc1C(=O)N(C)CC(=O)Nc1cccc(F)c1 | 11%
93 | Cc1cc(C(=O)Cn2cnc3cc([N+](=O)[O-])ccc3c2=O)c(C)n1CC1CCCO1 (stereo unspecified) | -21.1%
94 | O=C1[C@H]2[C@@H](c3ccc(F)cc3)N3C(=O)N(c4ccc(C(F)(F)F)cc4)C(=O)[C@@]3(Cc3ccccc3)[C@H]2C(=O)N1C1CCCCC1 | -4.59%
95 | O=C(CN1C(=O)C2C3C=CC(C3)C2C1=O)NCCc1ccccc1Cl (stereo unspecified) | -1.36%
96 | FC(F)(F)c1cnc(Oc2ccccc2-c2nnc(-c3ccc(Cl)cc3)o2)c(Cl)c1 | -1.16%
